Most compounds without a hit are left out; they make up all but 10% or so of the library.
BAZ2B block – BAZ2B (human) inhibition | AlphaScreen BAZ2B-H3K14Ac peptide displacement | Potency, µM (titrated, usually from 114 µM), for inactives: top-dose activity change, negative = inhibition, hits mostly inhibitors | actives 4.4% (n = 360,000) | AID 504333; also: potency is read from the fitted curve at half-maximal effect; % is scaled to controls: 0 for no effect and ±100 for the full control effect; nearly all actives have a fitted effect of over 60% in size
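BAZ2B (50 nM) with biotin-H3(5-23)K14Ac peptide (50 nM) in PBS pH 7.4, 0.01% Tween-20, preformed 30 min, then compound 30 min at room temperature; top concentration 110uM. AlphaScreen streptavidin donor/nickel chelate acceptor beads (10 ug/mL final), 20 min dark, signal read.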
HP1b chromo inh – blocks HP1-beta chromodomain binding to methylated histone tails; actives 0.56% (n = 390,000); AlphaScreen HP1-beta / biotin-H3K9me3 peptide binding; Potency, µM (doses to about 114 µM), for the others: top-dose activity change, negative = inhibition, most hits filed as inhibitors; P83916; AID 540317; also: potency is read from the fitted curve at half-maximal effect; nearly all actives have a fitted effect of over 70% in size
Target sequence (P83916 whole entry, looked up): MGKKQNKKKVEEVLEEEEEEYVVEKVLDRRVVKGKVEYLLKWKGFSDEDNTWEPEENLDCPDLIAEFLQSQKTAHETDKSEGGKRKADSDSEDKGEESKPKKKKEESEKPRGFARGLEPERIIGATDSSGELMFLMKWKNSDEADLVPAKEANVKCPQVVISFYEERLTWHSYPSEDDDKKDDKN
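Compound inhibition of the preformed complex between 50 nM HP1-beta and 50 nM biotinylated H3K9me3 peptide was read by AlphaScreen. Buffer was PBS pH 7.4 with 0.01% Tween-20. Incubations ran 30 min at room temperature, with 10 ug/mL donor/acceptor beads.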
Six1-Eya2 inh – Six1/Eya2 interaction inhibition. Q15475+O00167. AlphaScreen GST-Six1/His-Eya2 binding, biochemical; stronger effect = lower value. activity change, % (no concentration beside the values). actives 0.56% (n = 360,000). AID 651725; in the data active = activity change below about -65%; inconclusive = mostly about -30% to -63%; also: % is scaled to controls: 0 for no effect and ±100 for the full control effect
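GST-Six1 + His-Eya2 (5X stock: 250/500 nM); Tris pH 8.0, 300 mM NaCl, 0.05% BSA, 0.02% Tween 20; GSH donor/Ni acceptor beads; 1 h 37 °C dark; AlphaScreen readout.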
CtBP-E1A inh – CtBP/E1A binding inhibition. AlphaScreen GST-E1A/His-CtBP binding, 1536-well; stronger effect = lower value. activity change, % (concentration not given with the values). actives 0.49% (n = 340,000); in the data active = activity change below about -65%; inconclusive = mostly about -30% to -63%; also: % is scaled to controls: 0 for no effect and ±100 for the full control effect
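AlphaScreen with 125 nM GST-E1A and 125 nM His-CtBP (5X stocks) in Tris pH 8.0, 300 mM NaCl, BSA, Tween 20, TCEP. Compounds preincubated 2 h at 37 deg C, then glutathione donor/nickel acceptor beads added for 1 h at 37 deg C in dark.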
G9a inh – G9a (human) methyltransferase inhibition; AID 504332; actives 8.8% (n = 350,000); G9a H3K9 monomethylation, AlphaScreen, 2 h; Potency, µM (highest dose often 102 µM), for the others: at the top dose activity, negative = inhibition, actives largely listed as inhibitors; also: potency is read from the fitted curve at half-maximal effect; % is scaled to controls: 0 for no effect and ±100 for the full control effect; nearly all actives have a fitted effect of over 75% in size
Target sequence (Q96KQ7 913-1193 limits assumed): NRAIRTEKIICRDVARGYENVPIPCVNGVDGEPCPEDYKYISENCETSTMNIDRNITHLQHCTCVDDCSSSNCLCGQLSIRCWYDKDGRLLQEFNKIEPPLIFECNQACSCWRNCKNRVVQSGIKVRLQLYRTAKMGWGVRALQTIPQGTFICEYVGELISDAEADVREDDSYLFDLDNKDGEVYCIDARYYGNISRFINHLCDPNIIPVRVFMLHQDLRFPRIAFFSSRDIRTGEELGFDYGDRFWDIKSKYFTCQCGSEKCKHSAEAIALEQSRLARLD
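AlphaScreen detection with an anti-monomethyl H3K9 antibody quantified product after a 2 h room-temperature reaction containing 500 nM biotinylated H3K9 peptide, 20 µM SAM and 20 nM enzyme, which had been preincubated 15 min with compound.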
JMJD2A Tudor inh – inhibitors of human JMJD2A Tudor domain; O75164; AlphaScreen JMJD2A-Tudor / H3K4me3 peptide binding; Potency, µM (series often up to 114 µM), inactives show top-dose activity change, negative = inhibition, hits mostly inhibitors; actives 4.4% (n = 390,000); AID 504339; also: potency is read from the fitted curve at half-maximal effect; % is scaled to controls: 0 for no effect and ±100 for the full control effect; nearly all actives have a fitted effect of over 50% in size
* marks the source's active call; other numbers are inactive results; ? = inconclusive; / = no result shown; ! = a repeat was not active; [ ] = dose if it differs, or a comment. Unless noted, calls follow the shape of the dose curve; as a rule, active = well fitted inhibition curve with a large enough effect; inconclusive = small, poorly fitted or top-dose-only effect; inactive = no such curve, though single readings can be large or run the other way.

SMILES	BAZ2B block	HP1b chromo inh	Six1-Eya2 inh	CtBP-E1A inh	G9a inh	JMJD2A Tudor inh
CCCOP(=O)(OCCC)C(NC(=O)c1cc(OC)c(OC)c(OC)c1)c1ccccc1 (centres undefined)	14%	7%	2	-10	-2%	-4%
COc1ccc2c3c([nH]c2c1)C(C)=NCC3	-33%	36%	?	-21	?	-4%
O=C1Nc2cc(C(=O)N3CCC4(CC3)OCCO4)ccc2NC1CSCc1cccc(F)c1 (centres undefined)	-22%	/	/	/	7.1µM*	/
O=C(CN1CCOCC1)c1cccc2ccccc12	50µM*	-26%	-1	3	3.2µM*	7.9µM*
Cc1ccc(NC(=O)Nc2ccc3nc(N4CCN(C)CC4)cc(C)c3c2)cc1F	3%[57.1 µM]	41%	/	/	-31%[59 µM]	-14%
COC(=O)C1=C(c2cc3ccccc3o2)C[C@@H]2CC[C@H]1N2C(=O)NC(C)C	/	52%	2	6	/	40µM*
Cc1ccc(CCNC(=O)Cn2nc(C)c3c(C)n(-c4ccc(C)cc4)nc3c2=O)cc1	?	43%	/	/	-2%[59 µM]	5%
C=CCn1c(O)c(C(CC)=NCCN2CCOCC2)c(=O)[nH]c1=O	?	79%	17	15	40µM*	-32%
CCOC(=O)c1cc(C)n(CCc2cnc[nH]2)c1C	56µM*	-15%	-2	-7	?	?
O=[N+]([O-])c1cc(-n2cnnn2)c(O)c([N+](=O)[O-])c1	-19%	50%	11	-11	50µM*	-12%[11.4 µM]
CN(C)C1C(=O)C(C(N)=O)=C(O)C2(O)C(=O)C3=C(O)c4c(O)cccc4C(C)(O)C3C(O)C12 (centres undefined)	2µM*	17%	?	-68*	/	-12%
COc1ccc(Cn2c(O)c(/C=N/NC(=O)c3ccncc3)c(=O)[nH]c2=O)cc1	?	48%	?	?	?	?
C=CCN(CC#CCOc1ccccc1OC)CC=C	50µM*	/	/	/	18µM*	/
CCOP(=O)(OCC)O/C(=C/Cl)c1ccc(Cl)cc1Cl	/	/	/	/	-5%[12.7 µM]	/
CC(=O)NCCc1c[nH]c2ccccc12	?	25%	4	8	2%[59 µM]	-5%
C[C@@H]1O[C@@H](OC2CC(O)C3(CO)C4C(CCC3(O)C2)C2(O)CCC(C3=CC(=O)OC3)C2(C)C[C@H]4O)[C@H](O)[C@H](O)[C@H]1O (some centres undefined)	/	/	/	/	29%[59 µM]	/
CCC(=Nc1ccc(Cc2ccncc2)cc1)c1c(O)n(C)c(=O)n(C)c1=O	-6%	20%	9	-2	79µM*	-9%
N#Cc1c(/N=C/c2c(O)n(Cc3ccco3)c(=O)[nH]c2=O)sc2c1CCCC2	?	-23%	?	-21	-16%[0.0925 µM]	79µM*
O=c1[nH]c(O)c(N=Nc2cc([N+](=O)[O-])ccc2O)c(=O)[nH]1	50µM*	?	-78*	?	45µM*	89µM*
Cn1cc(/C=C(\C(=O)O)C(C(=O)O)=C2CCCCC2)c2ccccc21	?	-20%	0	8	32µM*	?
CC1(C)CC(=O)C=C(NCCN2CCN(C(=O)Cc3ccc(Cl)cc3)CC2)C1	6%	20%	4	3	71µM*	-3%
O=C1NC(=S)NC(=O)C1Cc1ccccc1	/	?	2	-4	/	89µM*
Cc1ccc2nsnc2c1NS(=O)(=O)c1c(C)ccc2nsnc12	?	20%	-1	2	50µM*	-27%
Cn1c(=O)c2c(-c3ccccc3)n3c(c2n(C)c1=O)C(c1cc(Cl)ccc1O)Nc1ccccc1-3 (centres undefined)	-22%	17%	/	/	?	-25%
O=c1c2ccccc2nc(/C=C/c2ccccc2O)n1-c1ccc(Br)cc1	-1%	24%	/	/	-2%[59 µM]	-29%
SMILES	BAZ2B block	HP1b chromo inh	Six1-Eya2 inh	CtBP-E1A inh	G9a inh	JMJD2A Tudor inh
Nc1c(C(=O)NC2CCCC2)c2nc3ccccc3nc2n1CC1CCCO1 (centres undefined)	122%	232%	31	24	166%	107%
NC(N)=NCCC[C@H](N)C(=O)O	/	/	/	/	54%[12.7 µM]	/
Cc1cc(=O)n2[nH]c(C)cc2n1	5%	61%	-6	/	-34%	-7%[11.4 µM]
CCC(=O)Nc1ccccc1	5%	16%	4	14	8%[12.7 µM]	-20%
CC[N+](C)(CC)CCOC(=O)C(O)(c1ccccc1)c1ccccc1	/	/	/	/	-37%[12.7 µM]	/
CN1C(=O)/C(=C/C=C/c2ccco2)C(=O)NC1=S	32µM*	11µM*	?	-17	2.8µM*	?
O=C(N/N=C/c1c(O)n(-c2ccccc2)c(=S)[nH]c1=O)c1ccccc1	45µM*	32%	-92*	-89*	5%	45µM*
CSc1ccc(CN2CCN(C(=O)Cc3ccccc3)CC2)cc1	/	?	11	/	/	20µM*
CCCc1[nH]nc2c1C1(C(=O)N(Cc3ccccc3)c3ccccc31)C(C(=O)OC)=C(N)O2 (centres undefined)	-33%	13%	-2	-1	50µM*	-25%
OCc1cccc[n+]1CCc1ccccc1	/	41%	0	2	/	-10%
COc1ccc(C2C(C(=O)N3CCC4(CC3)OCCO4)CC(=O)N2c2ccc(OC)cc2)cc1 (centres undefined)	8%	66%	0	0	?	-7%
COC(=O)C1=C(C)N(Cc2ccco2)C(=O)/C1=C\c1ccc(N(C)C)cc1	?	-73%	-1	-4	?	16µM*
Nc1ncnc2c1ncn2[C@@H]1O[C@H](COP(=O)(O)OP(=O)(O)OP(=O)(O)O)[C@H]2OC3(O[C@H]21)C([N+](=O)[O-])=CC(=[N+]([O-])[O-])C=C3[N+](=O)[O-] (some centres undefined)	/	/	/	/	26%[59 µM]	/
CC(C)CN1CCC2(CC1)CCN(S(C)(=O)=O)CC2	/	/	/	/	7%[12.7 µM]	/
CNC(C(=O)c1ccccc1)C(OC)c1cccc([N+](=O)[O-])c1 (centres undefined)	-4%	40%	23	-3	56µM*	-12%
COc1cc(OC)c(OC)cc1/C=C1\C(=O)NC(=O)N(Cc2ccccc2)C1=O	-28%	17%	6	12	?	-7%
CC[C@H](C)[C@H](NC(=O)[C@H](CCCN=C(N)N)NC(=O)[C@H](CCCN=C(N)N)NC(=O)[C@H](CC(C)C)NC(=O)[C@H](Cc1ccccc1)NC(=O)CNC(=O)CNC(=O)[C@@H](N)Cc1ccc(O)cc1)C(=O)O	/	/	/	/	41%[59 µM]	/
Nc1ccc(Oc2cccc(Oc3ccc(N)cc3)c2)cc1	40µM*	?	-14	-18	45µM*	?

Assay outcomes from PubChem.
